Results as given in PubChem BioAssay.

Molecular target: Calmodulin-1 (Homo sapiens) (UniProt P0DP23)
Test: small molecules binding Ca-loaded calmodulin-1 – biochemical, small-molecule microarray, Cy5-labelled CALM1, plus calcium, artefact control for SMM control-protein annotation, profiling panel (AID 1112);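 further: score merges spot fluorescence with signal to noise from triplicate slides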
Conditions: Cy5-CALM1 binding fluorescence, higher = more signal

SMILES	composite z-score
CC(C)(C)OC(=O)CC[C@]1(C(=O)NCCN2CCOCC2)N=C(c2ccc(OCCCO)cc2)O[C@H]1c1ccccc1	0.598
C=CC[C@@]12N=C(c3ccc(OCCCO)cc3)O[C@@H]1c1ccccc1N(CCS(=O)(=O)c1ccccc1)C2=O	0.727
CCOC(=O)C[C@H]1[C@H](OC(=O)c2ccccc2-c2ccccc2)[C@@H](NC(=O)CC(C)C)c2cc(OCCCO)ccc2N1C(=O)c1ccc2ccccc2n1	-0.456
COc1ccc(C(O)C2C=CC3C(=O)N(c4ccccc4)C(=O)C3N2Nc2ccccc2)cc1OCc1ccccc1 (stereo not drawn)	0.734
NCCCCCNC(=O)[C@@H]1C[C@@H]2C(=O)N[C@@H](CCCCN)C(=O)N2[C@@H]1c1cccc(OCCO)c1	-0.262
CCCCC(CC)C(O)C1C=CC2C(=O)N(c3ccccc3)C(=O)C2N1Nc1ccc([N+](=O)[O-])cc1 (stereo not drawn)	-0.371
CC(C)(C)OC(=O)CC[C@]1(C(=O)O)N=C(c2ccc(OCCCO)cc2)O[C@H]1c1ccccc1CN=[N+]=[N-]	0.81
C=C(/C(=C/C[C@@H](OC(=O)c1ccncc1)c1ccccc1OCCO)c1cc(C(=O)OC)ccc1OC)C(C)C	-0.366
O=C1O[C@@H](c2ccccc2)[C@@H](c2ccccc2)N2[C@@H](c3ccccc3OCCO)[C@]3(C(=O)Nc4ccccc43)[C@@H](C(=O)NC[C@H](O)c3ccccc3)[C@H]12	0.845
COCCOC(=O)N1C(=O)[C@@]2(c3cc(C#CC4(O)CCCCCC4)ccc31)[C@H](c1ccccc1OCCO)N1[C@H](c3ccccc3)[C@H](c3ccccc3)OC(=O)[C@H]1[C@@H]2C(N)=O	0.0078
O=c1cccc(-c2cccc(Cl)c2)o1	-0.137
COCCOC(=O)N1C(=O)[C@@]2(c3cc(C#CC4=CCCCC4)ccc31)[C@H](C(=O)N1CCN(c3ncccn3)CC1)[C@H]1C(=O)O[C@H](c3ccccc3)[C@H](c3ccccc3)N1[C@@H]2c1ccc(O)cc1	0.727
COCC(=C=CC[C@H](O)c1ccc(OCCO)cc1)C[C@H](O)COCc1ccccc1	-0.847
C=C[C@@H](COC(C)=O)NS(=O)(=O)c1ccc(Br)cc1	-0.144
O=C1C2C=CC(C(O)c3cc(C(F)(F)F)cc(C(F)(F)F)c3)N(Nc3ccc([N+](=O)[O-])cc3)C2C(=O)N1c1ccccc1 (stereo not drawn)	0.311
CC(=O)NCCCC[C@@H]1NC(=O)[C@@H]2C[C@H](C(=O)O)[C@H](c3ccc(O)cc3)N2C1=O	0.104
COCCOC(=O)N1C(=O)[C@@]2(c3cc(C#CC4=CCCCC4)ccc31)[C@H](c1ccc(O)cc1)N1[C@H](c3ccccc3)[C@H](c3ccccc3)OC(=O)[C@H]1[C@@H]2C(=O)Nc1nc2ccccc2s1	0.0702
CC(C)CNC(=O)[C@@H]1c2ccccc2C(=O)N(Cc2cc(F)cc(C(F)(F)F)c2)[C@H]1c1ccc(CO)cc1	-0.025
C=C(C(=O)CC[C@H](OC(C)=O)c1cccc(OCCO)c1)C(C)C	-0.608
O=C1O[C@@H](c2ccccc2)[C@@H](c2ccccc2)N2[C@@H](c3ccc(O)cc3)[C@]3(C(=O)Nc4ccc(C#CCCO)cc43)[C@@H](C(=O)NC[C@H](O)c3ccccc3)[C@H]12	0.374
CCCN1C(=O)[C@]2(Cc3ccccc3)N=C(c3ccc(OCCCO)cc3)O[C@@H]2c2ccccc21	-0.422
C[C@H]1C2=C3C(CC[C@H]4C(OCc5ccc(F)cc5C(F)(F)F)OC[C@](C)([C@@H]34)N(C(=O)OC(C)(C)C)C2)C2COC(=O)OCC21 (stereo partly drawn)	1.06
O=C1c2ccccc2[C@](Cc2ccccc2I)(C(=O)NCCN2CCOCC2)[C@H](c2ccc(CO)cc2)N1Cc1ccccc1	0.295
COC(=O)[C@@]1(Cc2ccc(OC)cc2)[C@H]2c3cc(C(=O)N(C)C)n(Cc4nc5ccccc5[nH]4)c3C[C@H]2CN1C(=O)c1ccccc1	1.06
C[C@]1(C(=O)NC2CC2)c2ccccc2C(=O)N(Cc2ccc(OC(F)(F)F)cc2)[C@H]1c1ccc(CO)cc1	0.479
CN(C)CCCNC(=O)[C@@H]1c2ccccc2C(=O)N(CC23CC4CC(CC(C4)C2)C3)[C@H]1c1ccc(CO)cc1	-0.632
CC1CC/C=C\[C@H]2OC34C=CCN(C(C)C)C(=O)[C@H]3N(CCCCCO)C(=O)[C@@H]4C2C(=O)O1 (stereo partly drawn)	0.446
C=CCOC(=O)[C@H]1[C@@H]2C(=O)O[C@@H](c3ccccc3)[C@@H](c3ccccc3)N2[C@@H](c2ccc(OCCOC(=O)[C@H]3C[C@H]4C(=O)N[C@@H](Cc5ccccc5)C(=O)N4[C@H]3c3cccc(OCCO)c3)cc2)[C@]12C(=O)Nc1ccc(I)cc12	0.334
